Reference: PubChem BioAssay AID2620 (National Center for Advancing Translational Sciences (NCATS), 2010)
Results filed as inconclusive are left out. The source made the active and inactive calls. The call rests on the fitted dose curve; in most records, active means well fitted curve in the direction sought with a large enough effect; inconclusive means small, poorly fitted or top-dose-only effect, or another doubt; inactive means no such curve, though single readings can be large or run the other way.

Each molecule was assayed against Pyruvate kinase PKM (Homo sapiens) (UniProt P14618) (assay: Secondary LDH Assay for Activators of Human Pyruvate Kinase M1 Isoform: for Probe SAR). Conditions: purified hPK-M1, LDH-coupled NADH fluorescence kinetic; series mostly up to 58.2 µM.
Chain of Pyruvate kinase PKM (Homo sapiens) (P14618 whole entry, looked up, canonical isoform): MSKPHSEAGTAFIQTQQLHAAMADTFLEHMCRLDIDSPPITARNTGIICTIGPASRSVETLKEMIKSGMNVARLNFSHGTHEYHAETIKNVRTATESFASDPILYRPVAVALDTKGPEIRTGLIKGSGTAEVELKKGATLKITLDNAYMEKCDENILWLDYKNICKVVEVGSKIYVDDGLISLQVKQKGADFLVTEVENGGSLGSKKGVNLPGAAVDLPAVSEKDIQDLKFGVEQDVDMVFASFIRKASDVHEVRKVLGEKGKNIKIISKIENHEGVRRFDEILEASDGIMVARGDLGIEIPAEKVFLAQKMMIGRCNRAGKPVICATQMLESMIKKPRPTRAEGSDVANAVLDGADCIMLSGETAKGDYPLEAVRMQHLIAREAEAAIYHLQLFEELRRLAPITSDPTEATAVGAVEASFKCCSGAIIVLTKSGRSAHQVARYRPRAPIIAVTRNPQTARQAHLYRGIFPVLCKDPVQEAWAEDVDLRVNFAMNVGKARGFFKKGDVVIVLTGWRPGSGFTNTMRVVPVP
Text: NIH Chemical Genomics Center [NCGC]
Matthew G. Vander Heiden, M.D., Ph.D. [Harvard Medical School, 77 Avenue Louis Pasteur, Boston, MA 02115]
Human pyruvate kinase […] (hPK-M1)enzyme was supplied as a highly purified (>95% pure) preparation from Harvard Medical School and a secondary assay was used to evaluate compounds. This assay couples the formation of pyruvate from […] using lactate dehydrogenase (LDH) and NADH. The depletion of NADH is followed in a fluorescent-based kinetic assay that follows the formation of pyruvate to lactate, as catalyzed LDH. Pyruvate kinase substrates, PEP and ADP, were present in the assay at 0.1 mM and 4 mM respectively. In this kinetic assay initial rates were determined by following the fluorescence of NADH depletion.
NCGC Assay Protocol Summary:
Three uL of substrate mix (final concentration, 50 mM Tris-Cl pH 8.0, 200 mM KCl, 15 mM MgCl2, 0.1 mM PEP, 4.0 mM ADP, and 0.2 mM NADH) was dispensed into black-solid 1536 well plates. 23 nL of compounds were delivered by a pin tool and 1 uL of enzyme mix (final concentrations, 10 nM hPK-M1 and 1 uM of LDH) was added. Plates were immediately placed in ViewLux (Perkin Elmer) and NADH fluorescence was determined at 30 second exposure intervals for between 3 and 6 minutes. Data were normalized to the uninhibited controls.

outcome, inactive:
Cc1c(Cl)cccc1NS(=O)(=O)c1cc2c(cc1F)NC(=O)CC2
Cc1ccc(NS(=O)(=O)c2cc3c(cc2Cl)CCC(=O)N3)cc1C
Cc1ccc(Nc2c(-c3ccc(C)o3)nc3ccccn23)cc1
COc1ccc(N2C(=O)c3ccccc3C2=O)cc1
Cc1ccc(Cl)cc1NS(=O)(=O)c1cc2c(cc1F)NC(=O)CC2
Cc1ccc2nc(-c3cccs3)c(Nc3ccccc3)n2c1
Cn1c2cc(S(C)=O)sc2c2cnn(Cc3cccc(O)c3)c(=O)c21 (stereo not given)
O=C1CCc2cc(S(=O)(=O)NCc3ccccc3)ccc2N1
CN(C)c1cccc(S(=O)(=O)N2CCN(S(=O)(=O)c3ccc4c(c3)OCCO4)CC2)c1
COc1ccc(S(=O)(=O)Nc2ccc(C)c(C)c2)cc1
COc1ccccc1NS(=O)(=O)c1ccc2c(c1)CCC(=O)N2
O=C1CCc2cc(S(=O)(=O)Nc3cccc(B(O)O)c3)ccc2N1
Cc1ccc(-c2nc3cnccn3c2Nc2ccc(C(C)C)cc2)o1
O=C1CCc2cc(S(=O)(=O)Nc3ccc(Cl)c(Cl)c3)ccc2N1
COc1cccc(Cn2ncc3c4sc(S(C)=O)cc4n(C)c3c2=O)c1 (stereo not given)
Cn1c2cc(S(C)=O)sc2c2cnn(Cc3cccc(N)c3)c(=O)c21 (stereo not given)
COc1cccc(NS(=O)(=O)c2ccc3c(c2)CCC(=O)N3)c1
Cc1ccc(NS(=O)(=O)c2ccc3c(c2)N(C)CCO3)cc1C
COc1ccc(OC2=NS(=O)(=O)c3ccccc32)cc1
Cc1ccc(NS(=O)(=O)c2ccc(Cl)cc2)cc1C
Cc1ccccc1NS(=O)(=O)c1ccc2c(c1)CCC(=O)N2
Cc1nc(-c2ccc(S(=O)(=O)Nc3ccc(C)c(C)c3)s2)cs1
CSc1cc2c(s1)c1cnn(Cc3cccc(O)c3)c(=O)c1n2C
Cc1ccc(Nc2c(-c3ccc(C)o3)nc3cccc(C)n23)cc1
O=C1c2ccccc2C(=O)N1c1ccccc1O
CNc1cccc(S(=O)(=O)N2CCCN(S(=O)(=O)c3ccc4c(c3)OCCO4)CC2)c1
O=C1c2ccccc2C(=O)N1c1cccc(Cl)c1
O=C1c2ccccc2C(=O)N1c1noc2ccccc12
Cc1ccccc1OC1=NS(=O)(=O)c2ccccc21
Cc1ccc(NS(=O)(=O)c2ccc3c(c2)CCC(=O)N3)cc1
Cc1ccc(NS(=O)(=O)c2cc3c(cc2Cl)NC(=O)C3)cc1C
O=C1c2ccccc2C(=O)N1c1ccc(O)cc1
Cc1ccc(Cl)cc1NS(=O)(=O)c1cc2c(cc1Cl)CCC(=O)N2
O=C1c2ccccc2C(=O)N1Cc1cccnc1
Cc1ccccc1Nc1c(-c2ccc(Cl)s2)nc2ccccn12
COc1cc(N2C(=O)c3ccccc3C2=O)c2ncccc2c1
Cc1c(Cl)cccc1NS(=O)(=O)c1cc2c(cc1Cl)CCC(=O)N2
Cc1ccc(NS(=O)(=O)c2cc3c(cc2/C=C/c2ccccc2)NC(=O)CO3)cc1C
Cc1cc(N2C(=O)c3ccccc3C2=O)n[nH]1
O=C1CCc2cc(S(=O)(=O)Nc3ccc(-c4ccccc4)cc3)ccc2N1
